Experimental data reported in PubChem BioAssay (NCI).
This is part of a sample that, as a whole, favours compounds with a hit. Of some 79,000 tested, about 15% had one in any assay. Unmarked numbers belong to inactive results. The source made the active and inactive calls. No stated cut-off is given here; in the data, active means growth inhibition above about 70%; inactive means the rest.

Experiments:
[1] = NCI Yeast Anticancer Drug Screen. Data for the rad52 strain (AID 147);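 further: 0% = growth of vehicle-treated control cultures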; conditions: S. cerevisiae rad52 mutant growth inhibition, hits give high values
In short: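 Growth of repair-deficient yeast cells was compared between compound-treated and vehicle-treated cultures to give percent inhibition.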

[2] = NCI Yeast Anticancer Drug Screen. Data for the wt1 strain (AID 149);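 further: 0% = growth of vehicle-treated wt1 cultures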; conditions: S. cerevisiae wt1 strain (SPY 50644) growth inhibition, hits give high values
In short: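 Growth inhibition read against vehicle controls after compound exposure of the wt1 yeast strain.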

[3] = NCI Yeast Anticancer Drug Screen. Data for the rad50EPP+ strain (AID 151);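 further: 0% = growth of vehicle-treated control cultures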; conditions: S. cerevisiae rad50 mutant strain, hits give high values
In short: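 Measured: growth inhibition of rad50EPP+ yeast. Reference: vehicle-treated controls. Screen uses strains with defined genetic alterations in DNA damage repair or cell cycle control.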

[4] = NCI Yeast Anticancer Drug Screen. Data for the mgt1 strain (AID 153); conditions: S. cerevisiae mgt1 mutant growth inhibition, hits give high values
In short: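 Compounds were applied to mgt1 mutant yeast, and growth was then compared against vehicle-treated control cultures to give percent inhibition.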

[5] = NCI Yeast Anticancer Drug Screen. Data for the rad50 strain (AID 155);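 further: 0% = growth of vehicle-only cultures of the same strain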; conditions: S. cerevisiae rad50 strain growth inhibition, hits give high values
In short: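 Readout: growth inhibition relative to vehicle-treated cultures. Compound exposure was carried out in a genetically defined yeast strain deficient in DNA damage repair.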

[6] = NCI Yeast Anticancer Drug Screen. Data for the mec2-1 strain (AID 157); conditions: S. cerevisiae mec2-1 strain, hits give high values
In short: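 Compounds were applied to mec2-1 yeast cells. Their growth was then compared with that of vehicle-treated cultures to give growth inhibition.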

[7] = NCI Yeast Anticancer Drug Screen. Data for the sgs1 mgt1 strain (AID 161);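 further: 0% = growth of cultures given vehicle only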; conditions: S. cerevisiae sgs1 mgt1 strain, hits give high values
In short: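 This yeast growth screen uses a strain with defined DNA-repair lesions; compound-treated growth is compared with vehicle-treated growth.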

[8] = NCI Yeast Anticancer Drug Screen. Data for the CLN2oe strain (AID 163);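 further: 0% = growth of vehicle-only control cultures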; conditions: S. cerevisiae CLN2oe strain, hits give high values
In short: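 Cells of an engineered yeast line with disturbed cell-cycle regulation are treated with compound. Inhibition of growth is then calculated relative to the vehicle-treated reference.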

[9] = NCI Yeast Anticancer Drug Screen. Data for the cln2 rad14 strain (AID 165);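 further: 0% = growth equal to vehicle treated cultures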; conditions: S. cerevisiae cln2 rad14 strain, hits give high values
In short: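 Strain: cln2 rad14 yeast, altered in cell cycle control and DNA damage repair. Read-out: growth inhibition vs vehicle.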

[10] = NCI Yeast Anticancer Drug Screen. Data for the bub3 strain (AID 167); conditions: S. cerevisiae bub3 mutant strain, hits give high values
In short: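 Readout: yeast growth inhibition, expressed relative to vehicle-only wells. The test organism is a mutant strain from a panel with lesions in DNA repair or checkpoint genes.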

[11] = NCI Yeast Anticancer Drug Screen. Data for the wt2 strain (AID 169);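 further: 0% = growth of vehicle-treated yeast cultures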; conditions: S. cerevisiae wt2 strain growth inhibition, hits give high values
In short: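 Growth of compound-treated yeast is measured and expressed as inhibition relative to vehicle-only controls.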

[12] = NCI Yeast Anticancer Drug Screen. Data for the mlh1 strain (AID 171);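 further: 0% = growth of vehicle-treated control cultures of the same strain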; conditions: S. cerevisiae mlh1 strain growth inhibition, hits give high values
In short: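 Test agents were incubated with yeast bearing a defined DNA damage repair or cell cycle control alteration; values are growth inhibition normalised to vehicle-treated cultures.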

[13] = NCI Yeast Anticancer Drug Screen. Data for the sgs1 strain (AID 173);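 further: 0% = growth of vehicle-only control cultures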; conditions: S. cerevisiae sgs1 mutant, hits give high values
In short: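 Strain with an altered DNA repair or cell cycle pathway exposed to compound. Growth then measured. Value = inhibition versus vehicle control.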

[14] = NCI Yeast Anticancer Drug Screen. Data for the mlh1 rad18 strain (AID 175); conditions: S. cerevisiae mlh1 rad18 strain growth inhibition, hits give high values
In short: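 A repair-deficient yeast strain is exposed to test compound, and growth is scored relative to vehicle-treated controls.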

[15] = NCI Yeast Anticancer Drug Screen. Data for the rad18 strain (AID 177); conditions: S. cerevisiae rad18 mutant growth inhibition, hits give high values
In short: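 DNA-repair-defective yeast; compound treatment; growth inhibition scored against vehicle.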

[16] = NCI Yeast Anticancer Drug Screen. Data for the rad14 strain (AID 159);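 further: 0% = growth of vehicle-treated control cultures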; conditions: S. cerevisiae rad14 strain growth inhibition, hits give high values
In short: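 Growth inhibition vs vehicle controls; genetically altered yeast strain (DNA damage repair defect) treated with test compounds.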

[17] = at 5.0 µM (retest, dose inferred, filed as 0.5)
[18] = at 50.0 µM (retest, dose inferred, filed as 5.0)

With `N#C/C(=C/c1c(Cl)cccc1Cl)C(N)=O` the growth inhibition ([1]; at 1.2 µM) was 0%, the growth inhibition ([1]; at 3.7 µM) was 5% and the growth inhibition ([1]; at 11.0 µM) was 13%. For the same molecule, the growth inhibition ([1]; at 33.0 µM) was 63%, the growth inhibition ([1]; at 100.0 µM) was 96% (active) and the growth inhibition ([2]; at 1.2 µM) was 13%. The growth inhibition ([2]; at 3.7 µM) was 13%, the growth inhibition ([2]; at 11.0 µM) was 10% and the growth inhibition ([2]; at 33.0 µM) was 47%. For the same molecule, the growth inhibition ([2]; at 100.0 µM) was 96% (active), the growth inhibition ([3]; at 1.2 µM) was -24% and the growth inhibition ([3]; at 3.7 µM) was -29%. The growth inhibition ([3]; at 11.0 µM) was -30%, the growth inhibition ([3]; at 33.0 µM) was -24% and the growth inhibition ([3]; at 100.0 µM) was 57%. For the same molecule, the growth inhibition ([4]; at 1.2 µM) was -4%, the growth inhibition ([4]; at 3.7 µM) was -15% and the growth inhibition ([4]; at 11.0 µM) was 1%. The growth inhibition ([4]; at 33.0 µM) was 63%, the growth inhibition ([4]; at 100.0 µM) was 98% (active) and the growth inhibition ([5]; at 1.2 µM) was -10%. It also gave a growth inhibition ([5]; at 3.7 µM) of 3%, a growth inhibition [5, 17] of 47% and a growth inhibition ([5]; at 11.0 µM) of 3%. The growth inhibition ([5]; at 33.0 µM) was 69%, the growth inhibition ([5]; at 50.0 µM) was 77.2% (active) and the growth inhibition ([5]; at 100.0 µM) was 97% (active). The growth inhibition ([6]; at 1.2 µM) was -26%, the growth inhibition ([6]; at 3.7 µM) was -8% and the growth inhibition [6, 17] was 46%. The growth inhibition ([6]; at 11.0 µM) was -7%, the growth inhibition ([6]; at 33.0 µM) was 58% and the growth inhibition ([6]; at 50.0 µM) was 74.8% (active). The growth inhibition ([6]; at 100.0 µM) was 97% (active), the growth inhibition [7, 17] was -1% and the growth inhibition ([8]; at 1.2 µM) was 9%. For the same molecule, the growth inhibition ([8]; at 3.7 µM) was -2%, the growth inhibition ([8]; at 11.0 µM) was 3% and the growth inhibition ([8]; at 33.0 µM) was 18%. For the same molecule, the growth inhibition ([8]; at 100.0 µM) was 81% (active), the growth inhibition [9, 17] was 45% and the growth inhibition ([10]; at 1.2 µM) was -5%. It also gave a growth inhibition ([10]; at 3.7 µM) of 4%, a growth inhibition [10, 17] of 37% and a growth inhibition ([10]; at 11.0 µM) of 14%. For the same molecule, the growth inhibition ([10]; at 33.0 µM) was 65%, the growth inhibition [10, 18] was 96% (active) and the growth inhibition ([10]; at 100.0 µM) was 97% (active). The growth inhibition ([11]; at 1.2 µM) was -16%, the growth inhibition ([11]; at 3.7 µM) was -2% and the growth inhibition ([11]; at 11.0 µM) was -2%. The growth inhibition ([11]; at 33.0 µM) was 58%, the growth inhibition ([11]; at 100.0 µM) was 96% (active) and the growth inhibition ([12]; at 1.2 µM) was -16%. The growth inhibition ([12]; at 3.7 µM) was -15%, the growth inhibition ([12]; at 11.0 µM) was 0% and the growth inhibition ([12]; at 33.0 µM) was 71% (active). For the same molecule, the growth inhibition ([12]; at 100.0 µM) was 97% (active), the growth inhibition ([13]; at 1.2 µM) was 15% and the growth inhibition ([13]; at 3.7 µM) was 9%. The growth inhibition ([13]; at 11.0 µM) was 21%, the growth inhibition ([13]; at 33.0 µM) was 74% (active) and the growth inhibition ([13]; at 100.0 µM) was 98% (active). The growth inhibition [14, 17] was 34%, the growth inhibition [14, 18] was 76% (active) and the growth inhibition ([14]; at 50.0 µM) was 61.7%. The growth inhibition ([15]; at 1.2 µM) was -19%, the growth inhibition ([15]; at 3.7 µM) was -11% and the growth inhibition ([15]; at 11.0 µM) was 6%. The growth inhibition ([15]; at 33.0 µM) was 81% (active) and the growth inhibition ([15]; at 100.0 µM) was 97% (active).
Work on `CC(=O)O[C@H]1C(=O)[C@@]2(C)[C@H]([C@H](OC(=O)c3ccccc3)[C@]3(O)C[C@H](OC(=O)[C@H](O)[C@@H](NC(=O)c4ccccc4)c4ccccc4)C(C)=C1C3(C)C)[C@]1(OC(C)=O)CO[C@@H]1C[C@@H]2O` yielded a growth inhibition ([1]; at 1.2 µM) of 0%, a growth inhibition ([1]; at 3.7 µM) of 0% and a growth inhibition ([1]; at 11.0 µM) of 1%. It also gave a growth inhibition ([1]; at 33.0 µM) of 1%, a growth inhibition ([1]; at 100.0 µM) of 0% and a growth inhibition ([2]; at 1.2 µM) of -1%. For the same molecule, the growth inhibition ([2]; at 3.7 µM) was -2%, the growth inhibition ([2]; at 11.0 µM) was -2% and the growth inhibition ([2]; at 33.0 µM) was -3%. The growth inhibition ([2]; at 100.0 µM) was -18%, the growth inhibition ([3]; at 1.2 µM) was -4% and the growth inhibition ([3]; at 3.7 µM) was -2%. The growth inhibition ([3]; at 11.0 µM) was -2%, the growth inhibition ([3]; at 33.0 µM) was 3% and the growth inhibition ([3]; at 100.0 µM) was 0%. It also gave a growth inhibition ([4]; at 1.2 µM) of -2%, a growth inhibition ([4]; at 3.7 µM) of -2% and a growth inhibition ([4]; at 11.0 µM) of -3%. The growth inhibition ([4]; at 33.0 µM) was -3%, the growth inhibition ([4]; at 100.0 µM) was -7% and the growth inhibition ([5]; at 1.2 µM) was -1%. It also gave a growth inhibition ([5]; at 3.7 µM) of -2%, a growth inhibition ([5]; at 11.0 µM) of 0% and a growth inhibition ([5]; at 33.0 µM) of -1%. For the same molecule, the growth inhibition ([5]; at 50.0 µM) was 23.4%, the growth inhibition ([5]; at 100.0 µM) was -6% and the growth inhibition ([6]; at 1.2 µM) was -5%. For the same molecule, the growth inhibition ([6]; at 3.7 µM) was -2%, the growth inhibition ([6]; at 11.0 µM) was 2% and the growth inhibition ([6]; at 33.0 µM) was -4%. It also gave a growth inhibition ([6]; at 50.0 µM) of 18.3%, a growth inhibition ([6]; at 100.0 µM) of -10% and a growth inhibition ([16]; at 1.2 µM) of -1%. The growth inhibition ([16]; at 3.7 µM) was -2%, the growth inhibition ([16]; at 11.0 µM) was 1% and the growth inhibition ([16]; at 33.0 µM) was -2%. For the same molecule, the growth inhibition ([16]; at 100.0 µM) was -5%, the growth inhibition ([7]; at 50.0 µM) was -9% and the growth inhibition ([8]; at 1.2 µM) was -4%. The growth inhibition ([8]; at 3.7 µM) was -4%, the growth inhibition ([8]; at 11.0 µM) was -5% and the growth inhibition ([8]; at 33.0 µM) was -7%. The growth inhibition ([8]; at 100.0 µM) was -13%, the growth inhibition ([9]; at 50.0 µM) was 24.1% and the growth inhibition ([10]; at 1.2 µM) was -5%. It also gave a growth inhibition ([10]; at 3.7 µM) of -5%, a growth inhibition ([10]; at 11.0 µM) of 2% and a growth inhibition ([10]; at 33.0 µM) of -13%. The growth inhibition ([10]; at 50.0 µM) was -4.15%, the growth inhibition ([10]; at 100.0 µM) was -3% and the growth inhibition ([11]; at 1.2 µM) was -2%. The growth inhibition ([11]; at 3.7 µM) was -2%, the growth inhibition ([11]; at 11.0 µM) was -4% and the growth inhibition ([11]; at 33.0 µM) was -4%. For the same molecule, the growth inhibition ([11]; at 100.0 µM) was -5%, the growth inhibition ([12]; at 1.2 µM) was -1% and the growth inhibition ([12]; at 3.7 µM) was -4%. The growth inhibition ([12]; at 11.0 µM) was -3%, the growth inhibition ([12]; at 33.0 µM) was -4% and the growth inhibition ([12]; at 100.0 µM) was -6%. It also gave a growth inhibition ([13]; at 1.2 µM) of -3%, a growth inhibition ([13]; at 3.7 µM) of -3% and a growth inhibition ([13]; at 11.0 µM) of -1%. The growth inhibition ([13]; at 33.0 µM) was -3%, the growth inhibition ([13]; at 100.0 µM) was -4% and the growth inhibition ([14]; at 50.0 µM) was 15.8%. It also gave a growth inhibition ([15]; at 1.2 µM) of -5%, a growth inhibition ([15]; at 3.7 µM) of -1% and a growth inhibition ([15]; at 11.0 µM) of 1%. The growth inhibition ([15]; at 33.0 µM) was 2% and the growth inhibition ([15]; at 100.0 µM) was 0%.
